Experimental data published in the supplement of paper PMC9262897, “Low-cost anti-mycobacterial drug discovery using engineered E. coli” (Nature Communications, 2022).
Counter-ions that a name gives are not always drawn. ± gives the standard deviation of the averaged measurements.

What was measured:
Assay in all cases: growth (OD600 after 10 h); higher = more growth (less inhibition)
[1] = tested on: E. coli TESEC Alr+ wild-type control; conditions: compound 0.1 mM; raw OD600 reference: median of DMSO wells 0.241, cell-free background 0.041
Method: (§1)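 TESEC Mtb Alr E. coli, or the Alr+ wild-type control, in 384-well plates with Prestwick library compounds at 0.1 mM and 1% DMSO, across arabinose induction levels of 1E3 to 1E7 nM. Growth is read as OD600 after 10 h at 37 °C in triplicate biological replicates.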

[2] = tested on: E. coli TESEC Mtb Alr; conditions: compound 0.1 mM
Method: as §1

[3] = tested on: E. coli TESEC Mtb Asd; conditions: compound 0.1 mM
Method: (§2)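 TESEC E. coli strains in which the native enzyme is deleted and replaced by arabinose-inducible Mtb Asd, DapB, CysH or TrpD, each grown in its selective medium. Strains were screened against the Prestwick library at 0.1 mM and 1% DMSO in 384-well format at low and high arabinose induction. Growth is read as OD600 after 10 h in triplicate.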

[4] = tested on: E. coli TESEC Alr+ wild-type control; conditions: compound 0.1 mM; raw OD600 reference: median of DMSO wells 0.49, cell-free background 0.052
Method: (§3)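 TESEC Mtb Alr E. coli (ΔaraC ΔtolC ΔentC Δalr ΔdadX, arabinose-inducible Mtb Alr) or the Alr+ wild-type control strain, grown in defined M9-fructose medium without D-alanine in 96-well plates with Prestwick library compounds at 0.1 mM and 1% DMSO. Low Alr induction is 0.1 µM arabinose and high induction is 10 mM arabinose.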

[5] = tested on: E. coli TESEC Mtb Alr; conditions: compound 0.1 mM; remark: listed apart in the source
Method: as §3

[6] = tested on: E. coli TESEC Mtb DapB; conditions: compound 0.1 mM
Method: as §2

[7] = arabinose 1000 nM, raw OD600 reference: median of DMSO wells 0.294, cell-free background 0.041
[8] = arabinose 10000 nM, raw OD600 reference: median of DMSO wells 0.264, cell-free background 0.041
[9] = arabinose 100000 nM, raw OD600 reference: median of DMSO wells 0.201, cell-free background 0.041
[10] = arabinose 1000000 nM, raw OD600 reference: median of DMSO wells 0.193, cell-free background 0.041
[11] = arabinose 10000000 nM, raw OD600 reference: median of DMSO wells 0.146, cell-free background 0.041
[12] = arabinose induction (level): High, raw OD600 reference: median of DMSO wells 0.331, cell-free background 0.041
[13] = arabinose induction (level): Low, raw OD600 reference: median of DMSO wells 0.417, cell-free background 0.041
[14] = arabinose 100 nM, raw OD600 reference: median of DMSO wells 0.413, cell-free background 0.052
[15] = arabinose 10000000 nM, raw OD600 reference: median of DMSO wells […], cell-free background 0.052
[16] = arabinose induction (level): High, raw OD600 reference: median of DMSO wells […], cell-free background 0.041
[17] = arabinose induction (level): Low, raw OD600 reference: median of DMSO wells 0.227, cell-free background 0.041

Compound	growth [1]	growth [2, 7]	growth [2, 8]	growth [2, 9]	growth [2, 10]	growth [2, 11]	growth [3, 12]	growth [3, 13]	growth [4]	growth [5, 14]	growth [5, 15]	growth [6, 16]	growth [6, 17]
Clc1ccc(C(Cn2ccnc2)OCc2ccsc2Cl)c(Cl)c1 (configuration not stated) [Tioconazole]	0.04147 ± 0.00032	0.0412 ± 0.0011	0.0461 ± 0.00071	0.04173 ± 0.00029	0.0443 ± 0.00052	0.04223 ± 0.00035	0.0476 ± 0.0011	0.0482 ± 0.0016	0.0501 ± 0.00075	0.0561 ± 0.0097	0.051 ± 0.00017	–	–
C[C@H]1C[C@H]2[C@@H]3CCC4=CC(=O)C=C[C@]4(C)[C@@]3(F)[C@@H](O)C[C@]2(C)[C@@]1(O)C(=O)CO [Betamethasone]	0.184 ± 0.0078	0.231 ± 0.031	0.256 ± 0.002	0.154 ± 0.0079	0.134 ± 0.0038	0.131 ± 0.0027	0.273 ± 0.096	0.36 ± 0.054	0.552 ± 0.02	0.406 ± 0.0084	0.257 ± 0.0044	–	–
CC(=O)Oc1ccccc1C(=O)O [Acetylsalicylic acid]	0.242 ± 0.003	0.2936 ± 0.0015	0.292 ± 0.014	0.202 ± 0.019	0.19 ± 0.01	0.147 ± 0.0031	0.264 ± 0.051	0.314 ± 0.022	–	0.413 ± 0.011	0.334 ± 0.012	0.198 ± 0.016	0.237 ± 0.054
CCN1CCN(c2cc3c(cc2F)c(=O)c(C(=O)O)cn3C2CC2)CC1 [Enrofloxacin]	0.04133 ± 0.00021	0.0446 ± 0.0089	0.0393 ± 0.00035	0.0406 ± 0.0012	0.0391 ± 0.0002	0.0419 ± 0.0033	0.0465 ± 0.0016	0.0466 ± 0.0016	0.0543 ± 0.0025	0.05387 ± 0.00035	0.0522 ± 0.001	–	–
CC(=O)OCC(CCn1cnc2cnc(N)nc21)COC(C)=O [Famciclovir]	0.23 ± 0.005	0.288 ± 0.0069	0.269 ± 0.0058	0.184 ± 0.031	0.21 ± 0.021	0.14 ± 0.0045	0.284 ± 0.048	0.386 ± 0.039	0.56 ± 0.17	0.4163 ± 0.0038	0.346 ± 0.0062	–	–
Cc1cn([C@H]2C[C@H](N=[N+]=[N-])[C@@H](CO)O2)c(=O)[nH]c1=O [Zidovudine, AZT]	0.0935 ± 0.0041	0.0804 ± 0.011	0.0544 ± 0.0014	0.0839 ± 0.0005	0.0604 ± 0.0022	0.103 ± 0.0045	0.1 ± 0.0079	0.0819 ± 0.012	–	0.166 ± 0.012	0.125 ± 0.017	0.148 ± 0.0088	0.0825 ± 0.0056
S=c1[nH]cnc2nc[nH]c12 [Mercaptopurine]	0.062 ± 0.002	0.0619 ± 0.0038	0.0528 ± 0.0011	0.0694 ± 0.0044	0.0545 ± 0.0019	0.0747 ± 0.0012	0.176 ± 0.021	0.167 ± 0.01	0.234 ± 0.018	0.334 ± 0.017	0.113 ± 0.01	–	–
CSc1ccc2c(c1)N(CCC1CCCCN1C)c1ccccc1S2 (configuration not stated) [Thioridazine hydrochloride]	0.04013 ± 0.00015	0.0427 ± 0.0046	0.0393 ± 0.00064	0.04037 ± 0.00031	0.03907 ± 0.00012	0.04007 ± 5.8e-05	0.0505 ± 0.0013	0.0523 ± 0.0022	–	0.178 ± 0.21	0.05103 ± 0.00015	0.04803 ± 0.00029	0.0782 ± 0.052
CC(C)Cc1ccc([C@H](C)C(=O)O)cc1 [S-(+)-ibuprofen]	0.236 ± 0.012	0.269 ± 0.013	0.24 ± 0.006	0.166 ± 0.0055	0.194 ± 0.0082	0.129 ± 0.0024	0.262 ± 0.015	0.311 ± 0.0056	0.615 ± 0.082	0.402 ± 0.012	0.329 ± 0.004	–	–
Nc1nc2ccc(OC(F)(F)F)cc2s1 [Riluzole hydrochloride]	0.176 ± 0.007	0.188 ± 0.0051	0.255 ± 0.0058	0.212 ± 0.007	0.262 ± 0.016	0.194 ± 0.0031	0.388 ± 0.01	0.208 ± 0.02	0.439 ± 0.011	0.415 ± 0.014	0.419 ± 0.0084	–	–
CCCCNc1ccc(C(=O)OCCN(C)C)cc1	0.208 ± 0.0034	0.273 ± 0.006	0.255 ± 0.003	0.186 ± 0.0077	0.166 ± 0.0023	0.146 ± 0.0066	0.266 ± 0.033	0.354 ± 0.021	0.468 ± 0.0089	0.396 ± 0.019	0.346 ± 0.018	–	–
OCCOCCN1CCN(C2=Nc3ccccc3Sc3ccccc32)CC1 [Quetiapine hemifumarate]	0.158 ± 0.01	0.25 ± 0.0048	0.255 ± 0.0044	0.203 ± 0.026	0.121 ± 0.0057	0.151 ± 0.0081	0.162 ± 0.024	0.361 ± 0.016	0.486 ± 0.019	0.396 ± 0.0062	0.289 ± 0.0089	–	–
CN(N=O)C(=O)N[C@H]1C(O)O[C@H](CO)[C@@H](O)[C@@H]1O (mixture of isomers) [Streptozotocin]	0.197 ± 0.0036	0.259 ± 0.028	0.2526 ± 0.0016	0.147 ± 0.0062	0.14 ± 0.0077	0.0717 ± 0.0018	0.243 ± 0.0054	0.305 ± 0.045	–	0.378 ± 0.019	0.0602 ± 0.0034	0.192 ± 0.016	0.206 ± 0.015
